Shiga inhibitor: blocks Shiga toxin action in Vero cells. inhibition, % at 38.7 µM. hit rate 9.2% among 290,000. Vero cells, Shiga toxin protein synthesis inhibition reporter; in the data active means inhibition mostly above about 28%, no sharp cut-off; inactive means mostly below about 43%; further: 0% is about no effect
NS1 function inh: inhibitors of influenza NS1 protein function | Potency, µM (highest dose often 46.1 µM), for inactives: at the top dose activity, positive = more growth | hit rate 0.4% among 270,000; calls by dose curve; further: potency means the concentration at half of the fitted maximal effect; actives are rising curves; nearly all actives have a fitted effect of over 50% in size
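Compounds were scored for reversing the slow growth caused by influenza A NS1 in S. cerevisiae, measured by optical density at 600 nm. Assay medium contained 2% galactose at pH 6.0; NS1-free yeast of the same strain were the positive control.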
Pf growth 48h: P. falciparum growth inhibition at 48 hours (one generation); P. falciparum luciferase growth in erythrocytes, 48 h; Potency, µM (doses to about 28.7 µM), for inactives: top-dose activity change, negative = inhibition, hits mostly inhibitors; hit rate 5.9% among 310,000; AID 504832; further: potency means the concentration at half of the fitted maximal effect; on the % scale 0 is the no-effect control and ±100 the full control effect
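Firefly luciferase activity from engineered P. falciparum reports growth; inhibitors lower the luminescent signal. Cultures contained 2% hematocrit erythrocytes at 0.1% final parasitemia.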
Pf growth 96h: inhibits malaria parasite growth, 96 h; Potency, µM (titrated, usually from 28.7 µM), for the others: at the top dose activity change, negative = inhibition, hits mostly inhibitors; P. falciparum luciferase reporter growth, 96 h; hit rate 6.9% among 320,000; further: potency means the concentration at half of the fitted maximal effect; on the % scale 0 is the no-effect control and ±100 the full control effect
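Delayed-death screen, second-generation endpoint: infected erythrocytes, 2% hematocrit, 0.05% parasitemia final; 96 hours at 37 C, 5% CO2; luciferase detection reagent; luminescence decrease equals reduced growth.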
Sm TGR inh: blocks Schistosoma mansoni thioredoxin glutathione reductase. Q962Y6. purified TGR, DTNB reduction, TNB absorbance 405 nm. Potency, µM (series often up to 114 µM), for inactives: at the highest dose activity change, negative = inhibition, most hits filed as inhibitors. hit rate 3% among 360,000; further: potency means the concentration at half of the fitted maximal effect; on the % scale 0 is the no-effect control and ±100 the full control effect; nearly all actives have a fitted effect of over 60% in size
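First, TGR (20 nM dispensed) and NADPH were mixed with compound. Second, a 15 min room-temperature incubation followed. Third, further NADPH and then DTNB were added to start the reaction. Finally, TNB absorbance was monitored kinetically.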
CHX counter: counter-screen hit for Shiga toxin inhibitors, cycloheximide; cell reporter, cycloheximide protein synthesis inhibition counterscreen; max response, %; hit rate 12% among 300,000; in the data active means max response mostly above about 13%, no sharp cut-off; inactive means mostly below about 14%; further: read at 38.3 µM for the half of the compounds with a filed dose; 0% is about no effect
The depositor's hits bear a star; i = inactive; ? = inconclusive; nt = no result given; + = active, no number; [ ] = dose if it differs, or a comment. Only some compounds are listed: those with a hit (about 21% of all), similar ones and a draw of the others. Unless noted, the call rests on the fitted dose curve; in most records, active means well fitted curve in the direction sought with a large enough effect; inconclusive means small, poorly fitted or top-dose-only effect, or another doubt; inactive means no such curve, though single readings can be large; an effect the other way counts as inactive or inconclusive.

SMILES | Shiga inhibitor | NS1 function inh | Pf growth 48h | Pf growth 96h | Sm TGR inh | CHX counter
CCOc1ccc(N2C(=O)CC(NCc3ccc(S(N)(=O)=O)cc3)C2=O)cc1 (centres undefined) | -13.5 | -2.9% | -2.7% | 15.6% | 3.8% | -1.4
Cn1cnc2cc(NC(=O)COc3ccccc3)ccc21 | 75.8* | 11.2% | 78.7% | -0.6% | -9.4% | 38.1*
CSc1ccccc1-c1n[nH]c(=S)o1 | -13.2 | nt | 13.1µM* | 38.4% | 0.6% | -5.1
CC1=CC(=O)C(C(C)C)=CC1=NC(=O)c1ccc(C)cc1 | -5.4 | nt | ? | 9.0% | 3.16µM* | -0.9
N/C(=N/OC(=O)c1ccccc1F)c1nonc1N | 64.0* | -8.3% | 48.6% | -19.8% | nt | 35.4*
CC(C)(C)c1ccc(S(=O)(=O)N2CCC(NC(=O)c3ccco3)CC2)cc1 | -9.4 | -0.4% | ? | 8.9% | 6.2% | -6.2
COc1ccc(OCCSc2nc3ccccc3c(=O)[nH]2)cc1 | -14.6 | -0.3% | ? | 2.8% | 0.0% | -0.4
CN(CC(=O)Nc1cccc(F)c1)C(=O)C1CCN(S(=O)(=O)c2ccc3c(c2)OCCO3)CC1 | nt | nt | 9.28µM* | 4.15µM* | 2.9% | nt
C/C(=N\OC(=O)Nc1ccc(Cl)cc1)c1ncc(C(F)(F)F)cc1N1CCOCC1 | 42.5 | -44.8% | -19.8% | nt | ? | 12.3
CCn1nc(C)c(CN2CCCC(C(=O)c3cccc(OC(C)C)c3)C2)c1C (centres undefined) | -23.6 | 7.0% | -21.7% | 19.8% | -0.3%[57.1 µM] | -1.5
O=C(CSCc1ccccc1)NCCc1ccc(F)cc1 | 29.6 | -1.4% | ? | -11.8% | -17.9% | 17.5*
COc1ccc(CNC(=O)C(C)OC(=O)CN2C(=O)COc3ccccc32)cc1 (centres undefined) | -3.2 | -11.5% | 5.8% | -3.1% | -17.9% | -5.7
Cc1nn(Cc2ccccc2Cl)c(C)c1C(=O)NCC(c1cccs1)N1CCOCC1 (centres undefined) | nt | nt | ? | -11.0% | -4.0% | nt
COC(=O)C(NC(=O)CCc1c(C)nc2c(-c3ccccc3)c(C)nn2c1C)C(C)C (centres undefined) | nt | nt | nt | nt | -13.6% | nt
COc1ccc(NC(=O)CSc2ccc(-c3sc(C)nc3C)nn2)cc1 | -4.7 | -2.8% | -15.0% | 13.1µM* | -5.2% | 12.4
Cc1cc(C(=O)OCC(=O)Nc2cc(S(=O)(=O)N(C)C)ccc2Cl)c2ccccc2n1 | 85.6* | nt | 12.1% | 15.0% | -4.9% | 22.3
COc1cc(/C=N/N2CCOCC2)ccc1OCc1ccccc1 | 36.0 | -8.6% | 0.0% | -2.1% | 0.9% | 16.3*
CC(=O)Nc1ccc(NC(=O)CSc2nccn2Cc2ccccc2)cc1 | 5.4 | -1.6% | -0.3% | -10.3% | 0.0% | 8.8
O=C(NC1CCCC1)C(c1ccccc1F)N(C(=O)c1csnn1)c1ccccc1 (centres undefined) | -2.8 | -4.1% | 1.6% | 16.2% | -7.9% | -3.7
COc1ccccc1C1N=C(c2ccccc2C)NO1 (centres undefined) | 122.5* | -1.0% | 89.4% | 215.8% | 7.3% | 44.3*
N#Cc1ccc(-c2ccco2)nc1SCC(=O)c1ccc(Cl)cc1 | 34.9 | -4.9% | 1.0% | 8.9%[5.75 µM] | -16.1% | -2.3
COc1ccc(-c2ccc(CCC(=O)O)n2NC(=O)c2cccs2)cc1 | 0.0 | 6.3% | 15.6% | 13.6% | -23.3% | 21.9*
O=C(Cc1cccs1)NC1CC(=O)N(c2ccccc2)C1 (centres undefined) | nt | nt | nt | nt | -18.7% | nt
O=C(Nc1nc2ccccc2[nH]1)C1CCCO1 (centres undefined) | 40.5 | -3.8% | 79.4% | 15.1% | 0.0% | 22.9*
Cc1[nH]nc(NNC(=O)c2ccccc2)c1[N+](=O)[O-] | 21.7 | 1.5% | 20.3% | 27.1% | 2.5% | -1.3
SMILES | Shiga inhibitor | NS1 function inh | Pf growth 48h | Pf growth 96h | Sm TGR inh | CHX counter
COC(=O)c1sc(NC(=O)COc2cccnc2[N+](=O)[O-])c(C(=O)OC)c1C | nt | nt | ? | ? | -12.6% | nt
C=CCN(CC=C)C(=S)NCCc1ccc(OC)c(OC)c1 | 3.7 | 2.1% | 13.1µM* | ? | -1.9% | 5.4
CCOc1cc(Br)c(CC(=O)O)cc1OCC | 17.1 | -2.7% | 130.7% | -7.1% | 13.0% | 6.8
COc1ccc(N2CC(NC(=O)COc3ccccc3F)CC2=O)cc1OC (centres undefined) | nt | nt | nt | nt | 6.2% | nt
O=C(Nc1ccc2c(c1)nc1n2CCOC1)c1ccccc1 | 93.6* | -9.6% | 85.7% | 62.0%[5.75 µM] | -0.5% | 31.3*
C=CC(=O)N=c1sc2ccccc2n1-c1ccccc1 | -4.4 | nt | 34.7% | ? | 39.8µM* | -0.6
O=[N+]([O-])c1ccc(C2=NCCO2)cc1 | 74.3* | -59.6% | 26.2% | 60.0% | 11.4% | 38.8*
CC(C)(C)OC(=O)N1CCC(CC2CC(c3ccc(Cl)cc3)=NO2)(C(=O)NCC2CCCCC2)CC1 (centres undefined) | 46.6* | 27.7% | -69.1% | ? | -19.8% | 32.1*
CCOc1ccc(NC(=O)c2cccnc2Cl)c([N+](=O)[O-])c1 | -4.7 | -2.9% | 11.4% | -8.0% | -5.0% | 26.3
COc1ccc(/C=C/C(=O)NC(=S)N2CCN(c3ccccn3)CC2)cc1OC | 3.7 | -11.6% | ? | 10.4% | -5.0% | -2.0
Cc1ccc(NC(=O)CNc2ccccc2CN(C)C2CCCCC2)cc1 | 18.9 | -31.3% | ? | ? | -0.4% | -3.0
CCCC(O)(CCC)C(=O)NN(C(=O)CCl)c1ccccc1 | -6.7 | -1.0% | ? | -94.5% | 11.2µM* | 2.1
O=c1[nH]c(=O)n(Cc2ccco2)c(O)c1C=NC1CC1 | 12.7 | 3.0% | 5.9% | 22.6% | -26.9% | -4.6
Cc1ccc(/C=N/N=C/c2ccc(C)s2)s1 | + | -5.8% | 334.9% | 369.0% | -4.3% | 71.4*
Cc1ccc(S(=O)(=O)c2nnn3c2nc(NCc2ccc4c(c2)OCO4)c2sccc23)cc1 | nt | nt | nt | nt | 9.2% | nt
COc1cc2c(cc1OC)C1O[C@](CCCCN3C(=O)c4ccccc4C3=O)(C2)OC2=C1C(=O)CCC2 | i | -4.8% | 1.51µM* | 1.51µM* | ? | -0.9
CCC(=O)N(C1=C(NC(C)C)C(=O)c2ccccc2C1=O)C(C)C | -9.3 | -1.8% | 0.131µM* | 0.0657µM* | -31.6% | -2.9
N#CC1CC(c2ccccc2)Nc2cc(Cl)ccc2N1 (centres undefined) | 69.0* | -97.0% | 136.3% | ? | -22.2% | 37.0*
CN[C@H](C)CCC=C(C)C | nt | nt | 0.151µM* | ? | nt | nt
O=C(CSc1nccc(=O)[nH]1)c1c[nH]c2ccccc12 | 8.6 | 3.3% | 5.4% | 0.0% | -13.1% | -1.4
Cc1ccc(NC(=O)Cc2nc(CSc3nnc(-c4ccc5c(c4)OCO5)o3)cs2)cc1 | 98.0* | -7.2% | 212.5% | 3.7µM* | -1.1% | 16.0
Cc1ccc(-n2nc3c(N4CCC(C(=O)NCCc5cccs5)CC4)nnc(C)c3c2C)cc1 | -1.6 | 16.3% | ? | 9.7% | 1.5% | -0.5
CN(C)CCSc1nc(O)c(-c2ccccc2)c(=O)n1-c1ccccc1 | -8.9 | -0.6% | 9.5% | 33.5% | 7.2% | 2.0

Assay outcomes as filed in PubChem BioAssay.
